# Reference: paper PMC12820563, “FoxP3 forms a head-to-head dimer in vivo and stabilizes its multimerization on adjacent microsatellites”
# Over roughly 16,000 sequences, “rpm ratio (pull-down/input)” has its median near 0.5; the highest 2% begin near 5.5. The sample as a whole holds a higher share of the highest values than the screen did.
# Target: T1, MBP-FoxP3dN (Mus musculus, UniProt Q99JB6 188-423)
# T1 sequence: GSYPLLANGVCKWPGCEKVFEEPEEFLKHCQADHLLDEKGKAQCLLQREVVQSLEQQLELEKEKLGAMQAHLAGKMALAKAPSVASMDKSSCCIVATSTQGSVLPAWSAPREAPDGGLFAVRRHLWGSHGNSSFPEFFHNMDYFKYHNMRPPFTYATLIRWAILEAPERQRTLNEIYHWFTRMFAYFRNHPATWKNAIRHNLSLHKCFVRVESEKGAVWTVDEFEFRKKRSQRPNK
# Assay: PD-seq (MBP pull-down with sequencing); 20 mM Tris-HCl pH 7.5, 100 mM NaCl, 1.5 mM MgCl2, 0.4 uM protein, 0.1 uM dsDNA library, 30 min, room temperature, amylose pull-down; high values mean tight binding
# Conditions: protein: recombinant; tags: His6-MBP; chain copies: 2; dsDNA, one strand shown
# Summary of the method: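 Mouse FoxP3 or FoxP1 fragment lacking the N-terminus, His6-MBP-tagged and expressed in E. coli, was incubated at 0.4 µM with 0.1 µM Klenow-filled degenerate double-stranded DNA library for 30 min at room temperature in Tris pH 7.5 buffer with NaCl and MgCl2. Complexes captured on amylose resin were washed three times and their DNA sequenced on Illumina. Binding is reads-per-million enrichment of pull-down over input, replicates pooled.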
row,Sequence,binding signal
1,GATGATTGTTCTCCCAGCTGATGAATTCCAGTGGTCGAGTAAACAAATTTTCCTAATCTTTCTGTTCAAGCGCCATCTAC,0.415 RPM ratio (pull-down/input)
2,GATGATTGTTCTCCCAGCTGATGAATTCTGCGGGTCGAGTAAACAAATTTTCCTAATCTTTCTGTTCAAGCGCCATCTAC,0.928 RPM ratio (pull-down/input)
3,GATGATTGTTCTCCCAGCTGATGAATTCTTTGTGTCGAGTAAACAAATTTTCCTAATCTTTCTGTTCAAGCGCCATCTAC,0.573 RPM ratio (pull-down/input)
4,GATGATTGTTCTCCCAGCTGATGAATTTGATGAGTCGAGTAAACAAATTTTCCTAATCTTTCTGTTCAAGCGCCATCTAC,0.974 RPM ratio (pull-down/input)
5,GATGATTGTTCTCCCAGCTGATGAATTGCGGCATTCGAGTAAACAAATTTTCCTAATCTTTCTGTTCAAGCGCCATCTAC,7.34 RPM ratio (pull-down/input)
6,GATGATTGTTCTCCCAGCTGATGAATTAGCTAAGTCGAGTAAACAAATTTTCCTAATCTTTCTGTTCAAGCGCCATCTAC,0.231 RPM ratio (pull-down/input)
7,GATGATTGTTCTCCCAGCTGATGAATTTGTTGCCTCGAGTAAACAAATTTTCCTAATCTTTCTGTTCAAGCGCCATCTAC,7.02 RPM ratio (pull-down/input)
8,GATGATTGTTCTCCCAGCTGATGAATTCTCCGCCTCGAGTAAACAAATTTTCCTAATCTTTCTGTTCAAGCGCCATCTAC,0.428 RPM ratio (pull-down/input)
9,GATGATTGTTCTCCCAGCTGATGAATTCAGCATGTCGAGTAAACAAATTTTCCTAATCTTTCTGTTCAAGCGCCATCTAC,4.71 RPM ratio (pull-down/input)
10,GATGATTGTTCTCCCAGCTGATGAATTCGACGCATCGAGTAAACAAATTTTCCTAATCTTTCTGTTCAAGCGCCATCTAC,0.992 RPM ratio (pull-down/input)
11,GATGATTGTTCTCCCAGCTGATGAATTTTATTACTCGAGTAAACAAATTTTCCTAATCTTTCTGTTCAAGCGCCATCTAC,1.04 RPM ratio (pull-down/input)
12,GATGATTGTTCTCCCAGCTGATGAATTAACATAATCGAGTAAACAAATTTTCCTAATCTTTCTGTTCAAGCGCCATCTAC,0.409 RPM ratio (pull-down/input)
13,GATGATTGTTCTCCCAGCTGATGAATTATGCGCCTCGAGTAAACAAATTTTCCTAATCTTTCTGTTCAAGCGCCATCTAC,2.82 RPM ratio (pull-down/input)
14,GATGATTGTTCTCCCAGCTGATGAATTTAGATTATCGAGTAAACAAATTTTCCTAATCTTTCTGTTCAAGCGCCATCTAC,1.31 RPM ratio (pull-down/input)
15,GATGATTGTTCTCCCAGCTGATGAATTGGAACTCTCGAGTAAACAAATTTTCCTAATCTTTCTGTTCAAGCGCCATCTAC,0.343 RPM ratio (pull-down/input)
16,GATGATTGTTCTCCCAGCTGATGAATTTATCTAATCGAGTAAACAAATTTTCCTAATCTTTCTGTTCAAGCGCCATCTAC,0.706 RPM ratio (pull-down/input)
17,GATGATTGTTCTCCCAGCTGATGAATTGCCCGAATCGAGTAAACAAATTTTCCTAATCTTTCTGTTCAAGCGCCATCTAC,0.311 RPM ratio (pull-down/input)

row,Sequence,binding signal
1,GATGATTGTTCTCCCAGCTGATGAATTCGTCACGTCGAGTAAACAAATTTTCCTAATCTTTCTGTTCAAGCGCCATCTAC,1.77 RPM ratio (pull-down/input)
2,GATGATTGTTCTCCCAGCTGATGAATTTCATGATTCGAGTAAACAAATTTTCCTAATCTTTCTGTTCAAGCGCCATCTAC,0.692 RPM ratio (pull-down/input)
3,GATGATTGTTCTCCCAGCTGATGAATTAGCCTCCTCGAGTAAACAAATTTTCCTAATCTTTCTGTTCAAGCGCCATCTAC,1.57 RPM ratio (pull-down/input)
4,GATGATTGTTCTCCCAGCTGATGAATTATCAGGCTCGAGTAAACAAATTTTCCTAATCTTTCTGTTCAAGCGCCATCTAC,0.299 RPM ratio (pull-down/input)
5,GATGATTGTTCTCCCAGCTGATGAATTTGCTGTCTCGAGTAAACAAATTTTCCTAATCTTTCTGTTCAAGCGCCATCTAC,6.16 RPM ratio (pull-down/input)
6,GATGATTGTTCTCCCAGCTGATGAATTTGATTGATCGAGTAAACAAATTTTCCTAATCTTTCTGTTCAAGCGCCATCTAC,2.23 RPM ratio (pull-down/input)
7,GATGATTGTTCTCCCAGCTGATGAATTTTTGGTGTCGAGTAAACAAATTTTCCTAATCTTTCTGTTCAAGCGCCATCTAC,0.396 RPM ratio (pull-down/input)
8,GATGATTGTTCTCCCAGCTGATGAATTATGTATCTCGAGTAAACAAATTTTCCTAATCTTTCTGTTCAAGCGCCATCTAC,5.75 RPM ratio (pull-down/input)
9,GATGATTGTTCTCCCAGCTGATGAATTATACTTCTCGAGTAAACAAATTTTCCTAATCTTTCTGTTCAAGCGCCATCTAC,0.492 RPM ratio (pull-down/input)
10,GATGATTGTTCTCCCAGCTGATGAATTTGCCTCCTCGAGTAAACAAATTTTCCTAATCTTTCTGTTCAAGCGCCATCTAC,2.37 RPM ratio (pull-down/input)
11,GATGATTGTTCTCCCAGCTGATGAATTGCATTCCTCGAGTAAACAAATTTTCCTAATCTTTCTGTTCAAGCGCCATCTAC,3.39 RPM ratio (pull-down/input)
12,GATGATTGTTCTCCCAGCTGATGAATTGTTGTTCTCGAGTAAACAAATTTTCCTAATCTTTCTGTTCAAGCGCCATCTAC,7.17 RPM ratio (pull-down/input)
13,GATGATTGTTCTCCCAGCTGATGAATTGTTGTCTTCGAGTAAACAAATTTTCCTAATCTTTCTGTTCAAGCGCCATCTAC,5.62 RPM ratio (pull-down/input)
14,GATGATTGTTCTCCCAGCTGATGAATTAGTAGTATCGAGTAAACAAATTTTCCTAATCTTTCTGTTCAAGCGCCATCTAC,2.45 RPM ratio (pull-down/input)
15,GATGATTGTTCTCCCAGCTGATGAATTGAACTGGTCGAGTAAACAAATTTTCCTAATCTTTCTGTTCAAGCGCCATCTAC,0.209 RPM ratio (pull-down/input)
16,GATGATTGTTCTCCCAGCTGATGAATTTTGCATCTCGAGTAAACAAATTTTCCTAATCTTTCTGTTCAAGCGCCATCTAC,7.18 RPM ratio (pull-down/input)
